Data as given in PubChem BioAssay (NCATS).
Results filed as inconclusive are left out. Entries that show only a call come without a potency. Values without a mark were called inactive. Activity calls are given as the source filed them. Calls come from the whole dose curve; as a rule, active = well fitted inhibition curve with a large enough effect; inconclusive = small, poorly fitted or top-dose-only effect; inactive = no such curve, though single readings can be large or run the other way. Where a SMILES comes first, the peptide text is derived from it. [ ]: non-standard residue; d: D form. Ala(indol-2-yl) = N[C@@H](Cc1cc2ccccc2[nH]1)C(=O)O; Aib = CC(C)(N)C(=O)O

test system: Zika virus NS2B-NS3 protease (unlinked complex); experiment: Primary screen GU Rhodamine qHTS for Zika virus inhibitors: Unlinked NS2B-NS3 protease assay (AID 1347159); settings: Recombinant ZIKV NS2B-NS3 protease, Rhodamine110 substrate fluorescence; series mostly up to 107 µM; note: nearly all actives have a fitted effect of over 60% in size
Text: Avindra Nath, Ph.D., National Institute of Neurological Disorders and Stroke (NINDS), Bethesda, MD
Radhakrishnan Padmanabhan, Ph.D., Georgetown University (GU), Washington D.C.
Zika Virus causes congenital defects, including microcephaly and is associated with Guillain-Barre syndrome, eningoencephalitis and myelitis in infected adult. […] Using a target-based approach, we hope to establish a screening paradigm to uncover novel, cell-active NS2B-NS3 protease (Zika Virus) specific inhibitors from NCATS' collection of small molecules using qHTS.
Four assay panel was created to identify potential Zika Virus inhibitors. Namely, (1) GU unlinked NS2B-NS3 AMC tagged protease qHTS, (2) GU unlinked NS2B-NS3 Rhodamine tagged protease qHTS, (3) NINDS linked NS2B-NS3 AMC tagged protease qHTS, (4) NINDS linked NS2B-NS3 Rhodamine tagged protease qHTS. Active compounds were re-acquired and re-screened to confirm inhibition. Inhibitors were further screened against various confirmatory and counterscreens in dose response format.
Early Translation Branch (ETB)
National Center for Advancing Translational Sciences (NCATS), Rockville, MD
National Institute of Health (NIH), Bethesda, Maryland
Padmanabhan lab provided the NS2B hydrophilic domain and NS3 protease domain in a noncovalent complex used for the unlinked assay. Control compound aprotinin is obtained from Thermo Scientific (#78432; Waltham, Massachusetts). Rhodamine110 substrate ([N-Cbz]-Nle-Lys-Arg-Arg-Rhod110-Arg-Arg-Lys-Nle-[N-Cbz]) was purchased from either Genscript or Bachem.
1536-well Protease (Rhodamine110 Substrate) Assay:
Briefly, 3 microL of enzyme (25 nM final concentration), in assay buffer (10 mM Tris-HCl pH 8.0 with 0.01% Tween 20) were dispensed into a 1,536-well solid-bottom black plate (Greiner Bio One, Monroe, NC). Twenty-three nL of compounds (final concentration range 7.28 nM to 114 microM) or control Aprotinin (final concentration range 3.47 nM to 114 microM) were transferred via Wako Pin-tool (Wako Automation, Richmond, VA). Samples were incubated (room temperature, protected from light) for 15 minutes followed by a 1 microL Rhodamine110 substrate addition (1.5 microM final concentration). Plates were then immediately read on a ViewLux High-throughput CCD imager (PerkinElmer, Waltham, MA) equipped with FITC fluorescence optics (480(20) nm excitation, 540(25) nm emission), then incubated (room temperature, protected from light) for 15 minutes (~15% conversion). The change in fluorescence intensity over the 15-minute reaction period was normalized against no-inhibitor and no-enzyme controls and the resulting percent inhibition data were fitted to a 4-parameter Hill equation. Aprotinin was used as intraplate control.
Potency is the fitted concentration of half-maximal effect.

Compound | Potency | activity change, negative = inhibition
CC[C@@H](C)[C@H]1C(=O)O[C@H](C(C)C)C(=O)N(C)[C@@H](C(C)C)C(=O)O[C@H](C(C)C)C(=O)N(C)[C@@H](C(C)C)C(=O)O[C@H](C(C)C)C(=O)N1C | inactive | 
CN1C(=O)CN=C(c2ccccc2Cl)c2cc(Cl)ccc21 | inactive | 
Cc1ccccc1CN1CCC(N2CCC(n3c(=O)[nH]c4ccccc43)CC2)CC1 | inactive | 
CC1=CC(=O)[C@@H](O)[C@]2(C)C3[C@@H](O)[C@@H]4OC(=O)[C@@H]([C@H]4C)[C@]3(C)C(=O)C[C@@H]12 (stereo not given in full) | inactive | 
CNC(=O)c1cc(C#N)cc(C)c1NC(=O)c1cc(Br)nn1-c1ncccc1Cl | inactive | 
CN(C(=O)CN1C(=O)COc2cc(Cl)c(Cl)cc21)[C@@H](CN1CCCC1)c1ccc(-c2cccc(C(N)=O)c2)cc1 | inactive | 
CCCCCn1cc(C(=O)c2cccc3ccccc23)c2ccccc21 | inactive | 
CN1C(=O)[C@]23CC4C(C)(C)[C@@]5(C[C@@]41CN2CC[C@@]3(C)O)C(=O)Nc1c5ccc2c1OC=CC(C)(C)O2 (stereo not given in full) | 7.08 µM (active) | 
COC1C=CC23c4cc5c(cc4COC2(O)CN(C)C3C1)OCO5 (stereo not given) | inactive | 
C[C@H]1CC[C@@H]2[C@@H](C)[C@H]3[C@H](C[C@H]4[C@@H]5CC=C6CC(O[C@@H]7O[C@H](CO)[C@@H](O)[C@H](O[C@@H]8O[C@H](CO)[C@@H](O)[C@H](O)[C@H]8O)[C@@H]7O[C@@H]7O[C@@H](C)[C@H](O)[C@@H](O)[C@H]7O)CC[C@]6(C)[C@H]5CC[C@]34C)N2C1 (stereo not given in full) | inactive | 
C[C@]12CC[C@H](O[C@@H]3O[C@H](CO)[C@@H](O)[C@H](O)[C@H]3O)CC1=CC[C@@H]1C2CC[C@]2(C)[C@@H](C3=CC(=O)OC3)CC[C@]12O (stereo not given in full) | inactive | 
CC(=O)OC[C@]12C[C@H](OC(C)=O)C(C)=C[C@H]1O[C@@H]1[C@H](O)[C@@H](O)[C@@]2(C)[C@]12CO2 | inactive | 
O=C1Nc2ccc3ncsc3c2/C1=C/c1cnc[nH]1 | inactive | 
CN1C(=O)N(c2ccc(C#N)c(C(F)(F)F)c2)C(=O)[C@@]1(CO)c1ccccc1 | inactive | 
C[C@H]1CN(Cc2ccc(CC(=O)N3CCC(Nc4cccc(F)c4)CC3)cc2)CCN1 | inactive | 
C[C@H]1CN(CC[C@H](O)C2CCCCC2)CC[C@@]1(C)c1cccc(O)c1 | inactive | 
CC1=CC2/C=C(\C)CCC(O)C(O)/C=C/C(=O)OC23C(=O)NC(CC(C)C)C3C1C (stereo not given) | inactive | 
Cc1ccc(Cn2nc(C(=O)N[C@@H]3C(C)(C)[C@@H]4CC[C@@]3(C)C4)cc2-c2ccc(Cl)c(C)c2)cc1 | inactive | 
CC1=CC2OC3CC(O)[C@](C)([C@@]2(C)C(O)C1=O)[C@]31CO1 (stereo not given in full) | inactive | 
COC1CC(O[C@H]2CC[C@@]3(C)C(CCC4C3CC[C@]3(C)[C@@H](C5=CC(=O)OC5)CC[C@]43O)C2)OC(C)C1O (stereo not given in full) | inactive | 

Compound | Potency | activity change, negative = inhibition
C=C(C)C(=O)O[C@H]1[C@@H]2[C@H](C)C(=O)O[C@@H]2C[C@@H](C)[C@@H]2C=CC(=O)[C@]21C | inactive | 
CN=C(NS(=O)(=O)c1ccc(Cl)cc1)N1C[C@H](c2ccccc2)C(c2ccc(Cl)cc2)=N1 | inactive | 
C/C1=C/[C@@H](C)C/C=C/[C@H]2[C@@H]3O[C@]3(C)[C@@H](C)[C@H]3[C@H](Cc4c[nH]c5ccccc45)NC(=O)[C@]32C(=O)/C=C\C(=O)[C@@H]1O | inactive | 
O=C(NCCN1CCC2(CC1)C(=O)NCN2c1cccc(F)c1)c1ccc2ccccc2c1 | inactive | 
C[C@]12CC[C@H]3[C@@H](CCC4=C/C(=N/OCC(=O)O)CC[C@@]43C)[C@@H]1CC[C@@H]2O | inactive | 
C=C1[C@@H](O)[C@]2(O)OC[C@]34C2[C@]2(C)C(C[C@H]3OC(=O)[C@H](O)[C@@]14O)C(C)=CC(=O)[C@H]2O (stereo not given in full) | inactive | 
CN(C)[C@@H]1C(=O)C(C(N)=O)=C(O)[C@@]2(O)C(=O)C3=C(O)c4c(O)ccc(Cl)c4[C@@](C)(O)C3C[C@@H]12 (stereo not given in full) | inactive | 
CN1C[C@@H]2CN(c3ccc(-c4ccccc4)nn3)C[C@@H]2C1 | inactive | 
CC(=O)O[C@H]1CC[C@H]2[C@@H]3CC[C@H]4CC(=O)C=C(C)[C@]4(C)[C@H]3CC[C@]12C | inactive | 
CC[C@H]1C2CC3[C@@H]4N(C)c5ccccc5[C@]45C[C@@H]([C@H]2[C@H]5O)N3[C@@H]1O | inactive | 
CC1(C)C(=O)N(c2ccc(C#N)c(C(F)(F)F)c2)C(=S)N1c1ccc(C(N)=O)c(F)c1 | inactive | 
C[N@@+]1(CC2CC2)CC[C@]23c4c5ccc(O)c4O[C@H]2C(=O)CC[C@@]3(O)[C@H]1C5 | inactive | 
COC1CCCC(C)OC(=O)Cc2cc(O)cc(O)c2C(=O)C1 (stereo not given) | inactive | 
CN1CN(c2ccccc2)C2(CCN(CCCC(=O)c3ccc(F)cc3)CC2)C1=O | inactive | 
CC(C)(NC(=O)[C@@H](N)Cc1ccc(O)cc1)C(=O)N[C@@H](Cc1cc2ccccc2[nH]1)C(=O)N[C@@H](Cc1ccccc1)C(=O)O (H-Y[Aib][Ala(indol-2-yl)]F-OH) |  | 11.5% [at 19.1 µM]
CO[C@H]1[C@@H](O)[C@@H](C)O[C@@H](O[C@@H]2C=C3C(OC(C)=O)CC4(O)C(CC[C@]5(C)[C@@H](C6=CC(=O)OC6)CC[C@]45O)[C@@]3(C)CC2)[C@@H]1O (stereo not given in full) | inactive | 
CN1CCCCC1Cn1cc(C(=O)c2cc([N+](=O)[O-])ccc2I)c2ccccc21 (stereo not given) | inactive | 
C=C1C(=O)OC2/C=C(\COO)CC/C=C(\COC(C)=O)CC(OC(=O)C(C)CC)C12 (stereo not given) | inactive | 
CCCCOC(=O)c1ccnc2cc(C(OCCN3CCCCC3)c3ccccc3Cl)sc12 (stereo not given) | inactive | 
CC(=O)O[C@H]1CC[C@@]2(CI)C(=CC[C@@H]3[C@@H]2CC[C@]2(C)C(=O)CC[C@@H]32)C1 | inactive | 
